The values that follow come from PubChem BioAssay (NCI).

Molecules are shown by their SMILES. Values joined by “and” are separate entries in the source; they are usually repeats but may differ in a detail not shown here. Identical values can stand only once. About 83,000 compounds went through this panel and 20% of them were active in at least one assay; those are over-represented in the sample as a whole.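 A percent growth of 40 corresponds to 60% growth inhibition; 0 means no net growth; -100 means all cells died. Active threshold: below 10.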 Active and inactive are the calls of the source.

The test system of the first assay is SK-MEL-28 melanoma. In words: NCI-60 one-dose screen, 48 h (100 = growth as untreated, 0 = no growth, -100 = all killed). The note with it: 10 µM. How it is done:
Growth inhibition of the SK-MEL-28 human tumor cell line is measured as a screen for anti-cancer activity. Cells are grown in 96 well plates and exposed to the test compound for 48 hours. Compounds are tested at a single concentration, which is 10^-5 M for most compounds. The reported endpoint is percent growth (GI% or GIPRCNT), where numbers from 0 - 100% represent growth inhibition, and numbers from -100% - 0 represent cell death. For example, a value of 40 represents 60% growth inhibition. A value of 0 means no net growth occurred over the course of the experiment. A value of -40 indicates 40% of cells at the beginning of the experiment died by the end of the experiment. A value of -100 means all cells are dead at the end of the experiment.
NCI-60 Human Tumor Cell Lines Screen was performed using the standard one-dose NCI protocol, which is described in more detail at https://dtp.cancer.gov/discovery_development/nci-60/default.htm.
Compounds with GIPRCNT values below 10 were considered active. Activity score was based on GIPRCNT using the following formula: […]
Score is 0 for GIPRCNT values of 100 or above, 50 for GIPRCNT values of 0, and 100 for GIPRCNT values of -100.
As to `S=c1nc[nH]c2nc[nH]c12`, the growth is 114% (inactive).

Take `CS/C(=C\c1ccc(C(=O)c2ccc(C)cc2)n1C)S(C)=O` (stereo not given): the growth is 84.7% (inactive).

Still in this assay, the particulars now being: 10 µM unless noted.
`O=c1[nH]c(=S)[nH]n1C(=S)n1[nH]c(=S)[nH]c1=O`: the growth is 114% (inactive).

Consider `Cc1cc(O)c(C(C)C)cc1N=O`, for which the growth is 110% (inactive) and 113% (inactive).

With `Cc1cc(NC(=O)NC(=O)c2ccccc2N(C)C)ccc1Oc1ncc(Br)cn1`, the growth was 68.1% (inactive).

Take `COc1ccc2oc3cc(NCCN(C)C)ccc3c(=O)c2c1`: the growth is 96.1% (inactive) and 91.3% (inactive).

As to `NC1=NC(c2ccccc2)N=C(Nc2ccccc2)N1` (stereo not given), the growth was 87.8% (inactive) and 102% (inactive).

As to `O=C(c1ccncc1)c1c(Cc2ccccc2)ccc2ccccc12`, the growth was 90.2% (inactive).

As for `O=C1C=CC(n2cc(F)c(=O)[nH]c2=O)O1` (stereo not given), the growth is 75.1% (inactive).

For the compound `CC(=O)Nc1ccc2oc(=O)ccc2c1`, the growth is 115% (inactive).

Regarding `CCOC(=O)c1ccc(N2C(=O)C(Cl)(c3ccccc3)C2c2ccco2)cc1` (stereo not given), the growth is 88.3% (inactive).

As to `COC(=O)c1nc(N)nc(C(=O)OC)c1C(=O)c1ccc(F)cc1`, the growth is 115% (inactive).

For the compound `Nc1c(S(=O)(=O)O)cc(Br)c2c1C(=O)c1ccccc1C2=O`, the growth is 109% (inactive) and 113% (inactive).

For the compound `CN(C=O)c1ccccc1`, the growth was 109% (inactive).

In the case of `O=C1C=CC(=O)N1Cc1ccco1`, the growth is 113% (inactive).

As for `COc1cc(Cl)ccc1C`, the growth is 112% (inactive).

Take `OC(CC(c1ccccc1)c1cccc2ccccc12)(c1ccccc1)c1ccccc1` (stereo not given): the growth was 95.8% (inactive) and 100% (inactive).

Turning to `O=C1CCC(=O)N1CC1CC2CCC1C2` (stereo not given), the growth is 109% (inactive) and 103% (inactive).

As for `COc1ccc([N+](=O)[O-])cc1OC`, the growth is 95.9% (inactive) and 107% (inactive).

On to `Cc1ccc2cccc([N+](=O)[O-])c2n1`, for which the growth was 109% (inactive) and 111% (inactive).

With `O=C(O)C#Cc1ccc(Cl)cc1`, the growth is 107% (inactive).

As to `O=C(O)c1cc(=O)[nH]c(=O)[nH]1`, the growth is 114% (inactive) and 93.6% (inactive).

As for `OCc1ccccc1F`, the growth was 103% (inactive).

As for `CCNCc1ccccc1`, the growth is 96.9% (inactive).

As for `Cc1cc2ccccc2c2cc3ccccc3cc12`, the growth was 107% (inactive).

As for `COC(=O)C(Cc1cn(C(C)=O)c2ccccc12)P(=O)(OC)OC` (stereo not given), the growth was 114% (inactive).

For the compound `C#CCOC(=O)C(N)CS` (stereo not given), the growth was 94.9% (inactive).

In the case of `OC1CCCN(Cc2ccccc2)C1` (stereo not given), the growth was 108% (inactive).

For `Cc1nc(Nc2ccc(Cl)cc2)c2cnn(-c3ccccc3)c2n1`, the growth was 102% (inactive).

Take `COc1ccc(/C=C/C(=O)O)cc1OC`: the growth is 111% (inactive) and 115% (inactive).

For `COc1ccc(CCO)cc1`, the growth is 111% (inactive).

On to `CC(C)=NOC(C)C(=O)O` (stereo not given), for which the growth is 113% (inactive).

Consider `N#CC1c2ccccc2C=CN1C(=O)c1ccccc1` (stereo not given), for which the growth was 103% (inactive) and 122% (inactive).

Consider `CCN(CC)CCNC(=O)c1ccc(NCN2C(=O)NC(c3ccccc3)(c3ccccc3)C2=O)cc1`, for which the growth is 117% (inactive).

In the case of `N=C(N=C(N)N)N1CCOCC1`, the growth is 99.5% (inactive) and 103% (inactive).

Regarding `CCCC(=O)Oc1ccc(CC)cc1`, the growth is 117% (inactive).

Take `CC1OS(=O)OC1C` (stereo not given): the growth is 109% (inactive) and 103% (inactive).

With `COc1ccc(-n2[nH]c3c(cnc4ccccc43)c2=O)cc1`, the growth was 108% (inactive) and 100% (inactive).

Staying with this assay, now noted: 50 µM.
Turning to `S=c1nc[nH]c2nc[nH]c12`, the growth is 75.6% (inactive).

The assay is the same for the next values; noted with them: 100 µM.
For `CS/C(=C\c1ccc(C(=O)c2ccc(C)cc2)n1C)S(C)=O` (stereo not given), the growth was 74.9% (inactive).
